These results are taken from PubChem BioAssay (Tox21).

Unmarked numbers belong to inactive results. Inconclusive results are not listed. Calls of active or inactive are those of the source. Unless noted, calls come from the whole dose curve.

A short description of test [1]: Nuclear factor erythroid 2-related factor 2/antioxidant responsive element (Nrf2/ARE) small molecule agonists: qHTS cell viability counter screen in human keratinocytes (AID 1919968; active = well fitted curve in the direction sought with a large enough effect in the repeat runs; an effect the other way counts as inactive or inconclusive; note: nearly all actives have a fitted effect of over 55% in size; note: potency is the fitted concentration of half-maximal effect). The method in brief:
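HaCaT ARE reporter line, 1,500 cells/well; 5 h settle, 37 C/5% CO2; cpd in DMSO pinned; 23 h exposure; CellTiter-Fluor, 1 h; fluorescence.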
A general note: qHTS replaces the single test concentration by a dilution series.

The target in test [2] is Gonadotropin-releasing hormone receptor (Homo sapiens) (UniProt P30968). The test can be described thus: Human gonadotropin-releasing hormone receptor (GnRHR) small molecule agonists, calcium flux assay in GnRHR-HEK293 cells (AID 1920063). Note: nearly all actives have a fitted effect of over 35% in size. Note: potency is the fitted concentration of half-maximal effect. The method in brief: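 GnRHR-HEK293, 1500 cells/well, 18 h 37 C/5% CO2; Ca dye 1 h 37 C; cpd pinned (DMSO), agonist mode; kinetic FL 480/540, 3 min, 1 s reads; 15 conc, n=3.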
A general note: Calcium assays in cells follow changes in intracellular calcium, usually with a dye or a luminescent sensor.

The target in test [3] is KiSS-1 receptor (Homo sapiens) (UniProt Q969F8). Put plainly: Human kisspeptin (KISS1R) small molecule agonists, calcium flux assay in KISS1R-HEK293 cells (AID 1920064; active = well fitted curve in the direction sought with a large enough effect in the repeat runs; an effect the other way counts as inactive or inconclusive; note: potency is the fitted concentration of half-maximal effect). The procedure, abridged:
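Stable human KISS1R HEK293 line; 18 h plating, 37 C/5% CO2; calcium dye 1 h 37 C; compound pin transfer; kinetic fluorescence Ex/Em 480/540, 3 min.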

The nature of test [4]: p53 small molecule agonists, cell-based qHTS assay with human liver microsomes (AID 1963577).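 Note: p53 response element beta-lactamase reporter cells with liver microsomes plus NADPH.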 The method in brief: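 With metabolic activation: human liver microsomes (0.5 mg/mL final) plus NADPH (0.5 mg/mL final) added alongside compounds to p53RE-bla cells; 16 h 37 C exposure; beta-lactamase read by LiveBLAzer fluorescence.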
The nature of test [5]: p53 small molecule agonists, cell-based qHTS assay with rat liver microsomes (AID 1963578). The procedure, abridged: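 Metabolic activation by rat liver microsomes and NADPH, each 0.5 mg/mL final, added right after compounds to p53RE-bla reporter cells (4,000/well, plated 5 h earlier). 16 h at 37 C, then LiveBLAzer substrate for 2 h at room temperature in the dark; fluorescence read-out.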

The nature of test [6]: p53 small molecule agonists, cell-based qHTS assay with human liver microsomes: qHTS cell viability counter screen (AID 1963579). Note: nearly all actives have a fitted effect of over 45% in size. The procedure, abridged: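 Metabolic activation used human liver microsomes and NADPH, both 0.5 mg/mL final, over 16 hours at 37 C on p53RE-bla cells (4,000/well). Cytotoxicity measured by CellTiter-Glo luminescence, 30 min at room temperature.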

The nature of test [7]: p53 small molecule agonists, cell-based qHTS assay with rat liver microsomes: qHTS cell viability counter screen (AID 1963580). Note: nearly all actives have a fitted effect of over 45% in size. The method in brief: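 HCT-116 p53RE-bla, 4,000 cells/well, 5 h pre-incubation; cpd + rat liver microsomes 0.5 mg/mL + NADPH 0.5 mg/mL (final); 16 h, 37 C; CellTiter-Glo, 30 min RT; luminescence.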
Test [8] can be described thus: p53 small molecule agonists, cell-based qHTS assay: qHTS cell viability counter screen (AID 1963581). Note: nearly all actives have a fitted effect of over 45% in size. The procedure, abridged: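 HCT-116 p53RE-bla cells, 4,000/well, plated 5 h before compound pin transfer; 16 h at 37 C; bla substrate 2 h RT; then CellTiter-Glo, 30 min RT, luminescence.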
Test [9] is described as follows: p53 small molecule agonists, cell-based qHTS assay (AID 1963582; active = well fitted activation curve with a large enough effect in the signal ratio in the repeat runs, not every such curve was filed as active; the % refers to the signal ratio). The method in brief: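 Reporter line: p53RE-bla. Pre-incubation 5 h, 37 C, 5% CO2; compound (DMSO, pin tool) 16 h, 37 C; B/G FRET substrate 2 h RT; fluorescence intensity read.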
Test [10] has as its target 5-hydroxytryptamine receptor 2A (Homo sapiens) (UniProt P28223). Put plainly: 5-hydroxytryptamine receptor 2A (HTR2A) small molecule agonists, cell-based qHTS assay (AID 1963587). Note: nearly all actives have a fitted effect of over 30% in size. The procedure, abridged:
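Kinetic calcium-flux fluorescence (2 min, 1 sec intervals) after compound addition in agonist mode. HTR2A-CHO cells were cultured 18 h, then dye-loaded 1 h at 37 C.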

Test [11] has as its target Muscarinic acetylcholine receptor M1 (Homo sapiens) (UniProt P11229). The test can be described thus: Cholinergic receptor muscarinic 1 (CHRM1) small molecule antagonists, cell-based qHTS assay (AID 1963588). Note: nearly all actives have a fitted effect of over 40% in size. The procedure, abridged: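 CHRM1-CHO calcium-flux assay, antagonist mode. Cells were seeded 18 h, dye-loaded 1 h at 37 C and given compound for 5 min at RT, then acetylcholine was added at 50nM. FDSS fluorescence was read 3 min; 15 concentrations, three runs.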

Test [12] in a line: cAMP Responsive Elements (CRE) small molecule agonists, cell-based qHTS assay (AID 1963590). The method in brief:
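HEK 293T CRE-bla, 2,000 cells/well, 18 h preincubation 37 C/5% CO2; cpds (DMSO) pinned, 3 h; LiveBLAzer B/G FRET substrate, 2 h RT.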

Test [13] is described as follows: cAMP Responsive Elements (CRE) small molecule antagonists, cell-based qHTS assay (AID 1963591; active = well fitted inhibition curve with a large enough effect in the signal ratio in the repeat runs, not every such curve was filed as active; the % refers to the signal ratio; note: potency is the fitted concentration of half-maximal effect). The procedure, abridged:
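Beta-lactamase reporter read by FRET substrate (LiveBLAzer B/G) after 2 h at room temperature. CRE-bla HEK293T cells had received compound plus 0.25 uM (final) NKH477 for 3 h at 37 °C.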

The target in test [14] is Beta-2 adrenergic receptor (Homo sapiens) (UniProt P07550). Put plainly: Adrenergic beta2 receptor (ADRB2) small molecule agonists, cell-based qHTS assay (AID 1963593).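 For activation: CHO cells stably overexpressing human ADRB2.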 Note: potency is the fitted concentration of half-maximal effect. The procedure, abridged:
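CHO cells stably over-expressing ADRB2 were plated overnight at 37C, then dosed with compounds plus a stimulation mix containing 100uM IBMX and 25uM Ro-20-1724 for 0.5hr at room temperature. cAMP was measured by HTRF competition, 1hr.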

In test [15] the target is D(2) dopamine receptor (Homo sapiens) (UniProt P14416). The test can be described thus: Dopamine D2 receptor (DRD2) small molecule agonists, cell-based qHTS assay (AID 1963594). Note: nearly all actives have a fitted effect of over 35% in size. The procedure, abridged:
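cAMP accumulation in DRD2-HEK293 cells measured by HTRF after 1 h detection; compounds added 10 min before NKH477 (200nM […]) forskolin-analogue stimulation, 30 min at room temperature, with Ro20-1724 present at 0.1 mM final.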

The target is the same in test [16]. The test can be described thus: Dopamine D2 receptor (DRD2) small molecule antagonists, cell-based qHTS assay (AID 1963595; active = well fitted inhibition curve with a large enough effect in the signal ratio in the repeat runs, with a control signal flat; the % refers to the signal ratio; note: potency is the fitted concentration of half-maximal effect). The procedure, abridged:
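HEK293 cells stably expressing DRD2, preincubated with 0.1 mM Ro20-1724 and compounds 10 min, were stimulated with 200 nM NKH477 plus 12 nM quinpirole for 30 min at room temperature; cAMP measured by HTRF (665/620 nm).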

The nature of test [17]: G protein-coupled receptor (GPCR) small molecule agonists, calcium flux assay: HEK293 wild type cell line counter screen (AID 1920065). The procedure, abridged: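 Kinetic fluorescence at Ex/Em 480/540, recorded every second over 3 min, served as the read-out after compound addition. Each compound was tested at 15 concentrations in triplicate on cells pre-loaded with calcium dye for 1 h.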

Test [18] deals with Muscarinic acetylcholine receptor M1 (Homo sapiens) (UniProt P11229). The test can be described thus: Cholinergic receptor muscarinic 1 (CHRM1) small molecule agonists, cell-based qHTS assay (AID 1963589). Note: nearly all actives have a fitted effect of over 35% in size. The method in brief:
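Human M1 in stable CHO line; 18 h plating, 1 h dye load 37 C; cpd added (agonist mode); Ca2+ fluorescence kinetic read, 1 s intervals; 15 conc, 3 runs.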

Test [19] concerns the target Beta-2 adrenergic receptor (Homo sapiens) (UniProt P07550). The test can be described thus: Adrenergic beta2 receptor (ADRB2) small molecule antagonists, cell-based qHTS assay (AID 1963592). Note: series mostly up to about 92 µM; nearly all actives have a fitted effect of over 50% in size. The method in brief:
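Cells (CHO, stable ADRB2 overexpression) incubated 18-20hr at 37C; compounds added from DMSO; agonist mix (1nM isoproterenol, 100uM IBMX, 25uM Ro-20-1724) added; 0.5hr RT; d2-cAMP and anti-cAMP-cryptate added; 1hr RT; 665/615 nm read.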

Test [20] concerns the target 5-hydroxytryptamine receptor 2A (Homo sapiens) (UniProt P28223). Put plainly: 5-hydroxytryptamine receptor 2A (HTR2A) small molecule antagonists, cell-based qHTS assay (AID 1963586). Note: nearly all actives have a fitted effect of over 45% in size. The method in brief: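 Antagonist-mode intracellular calcium assay: DOI (4 nM) added after 5 min compound pre-incubation at room temperature to dye-loaded HTR2A-CHO cells. Fluorescence followed for 3 min, sampled every second.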
% is set by controls: 0 for no effect and ±100 for the full control effect.

Sequence of Muscarinic acetylcholine receptor M1 (Homo sapiens) (P11229 whole entry, looked up): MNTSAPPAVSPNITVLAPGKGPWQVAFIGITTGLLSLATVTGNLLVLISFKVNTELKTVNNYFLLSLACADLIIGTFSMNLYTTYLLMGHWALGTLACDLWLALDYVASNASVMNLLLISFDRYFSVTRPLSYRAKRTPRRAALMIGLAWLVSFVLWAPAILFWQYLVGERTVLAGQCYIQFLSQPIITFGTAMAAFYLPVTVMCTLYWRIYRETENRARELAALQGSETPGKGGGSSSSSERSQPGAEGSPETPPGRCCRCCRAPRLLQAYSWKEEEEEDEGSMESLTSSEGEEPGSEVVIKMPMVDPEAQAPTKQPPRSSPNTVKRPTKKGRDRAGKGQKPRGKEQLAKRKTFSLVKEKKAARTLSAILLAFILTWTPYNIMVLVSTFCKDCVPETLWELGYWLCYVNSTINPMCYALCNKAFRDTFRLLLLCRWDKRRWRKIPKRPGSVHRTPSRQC
Sequence of Gonadotropin-releasing hormone receptor (Homo sapiens) (P30968 whole entry, looked up): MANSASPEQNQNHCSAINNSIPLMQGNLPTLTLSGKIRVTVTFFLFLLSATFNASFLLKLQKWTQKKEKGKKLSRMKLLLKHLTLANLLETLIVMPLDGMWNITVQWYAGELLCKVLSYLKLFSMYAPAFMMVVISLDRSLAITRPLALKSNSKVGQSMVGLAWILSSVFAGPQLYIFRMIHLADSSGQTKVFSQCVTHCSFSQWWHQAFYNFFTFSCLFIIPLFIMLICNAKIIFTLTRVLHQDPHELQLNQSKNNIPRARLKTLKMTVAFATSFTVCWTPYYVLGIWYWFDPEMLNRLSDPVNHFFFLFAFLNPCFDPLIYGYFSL
Sequence of 5-hydroxytryptamine receptor 2A (Homo sapiens) (P28223 whole entry, looked up): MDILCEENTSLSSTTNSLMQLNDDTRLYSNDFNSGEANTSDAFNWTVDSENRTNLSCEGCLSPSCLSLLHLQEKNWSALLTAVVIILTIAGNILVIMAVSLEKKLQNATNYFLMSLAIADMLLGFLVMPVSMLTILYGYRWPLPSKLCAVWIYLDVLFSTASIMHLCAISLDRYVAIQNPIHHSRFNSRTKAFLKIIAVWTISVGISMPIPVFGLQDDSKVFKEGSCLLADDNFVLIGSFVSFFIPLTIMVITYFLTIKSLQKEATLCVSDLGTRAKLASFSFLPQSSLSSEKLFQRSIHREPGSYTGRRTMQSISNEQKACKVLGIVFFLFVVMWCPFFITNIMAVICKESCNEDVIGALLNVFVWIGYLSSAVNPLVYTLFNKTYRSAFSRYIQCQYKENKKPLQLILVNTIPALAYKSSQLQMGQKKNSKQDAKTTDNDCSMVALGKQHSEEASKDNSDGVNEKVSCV
Sequence of KiSS-1 receptor (Homo sapiens) (Q969F8 whole entry, looked up): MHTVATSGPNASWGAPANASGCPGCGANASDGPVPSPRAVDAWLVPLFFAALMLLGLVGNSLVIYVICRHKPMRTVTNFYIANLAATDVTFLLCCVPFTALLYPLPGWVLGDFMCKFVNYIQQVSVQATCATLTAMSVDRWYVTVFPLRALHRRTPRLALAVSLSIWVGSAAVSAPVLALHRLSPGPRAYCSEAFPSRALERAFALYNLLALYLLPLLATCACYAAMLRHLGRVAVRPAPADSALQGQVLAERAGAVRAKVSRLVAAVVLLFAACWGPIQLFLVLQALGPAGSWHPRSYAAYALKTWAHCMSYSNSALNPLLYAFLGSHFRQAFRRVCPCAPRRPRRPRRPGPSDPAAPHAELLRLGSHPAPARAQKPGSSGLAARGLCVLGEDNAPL
Sequence of D(2) dopamine receptor (Homo sapiens) (P14416 whole entry, looked up): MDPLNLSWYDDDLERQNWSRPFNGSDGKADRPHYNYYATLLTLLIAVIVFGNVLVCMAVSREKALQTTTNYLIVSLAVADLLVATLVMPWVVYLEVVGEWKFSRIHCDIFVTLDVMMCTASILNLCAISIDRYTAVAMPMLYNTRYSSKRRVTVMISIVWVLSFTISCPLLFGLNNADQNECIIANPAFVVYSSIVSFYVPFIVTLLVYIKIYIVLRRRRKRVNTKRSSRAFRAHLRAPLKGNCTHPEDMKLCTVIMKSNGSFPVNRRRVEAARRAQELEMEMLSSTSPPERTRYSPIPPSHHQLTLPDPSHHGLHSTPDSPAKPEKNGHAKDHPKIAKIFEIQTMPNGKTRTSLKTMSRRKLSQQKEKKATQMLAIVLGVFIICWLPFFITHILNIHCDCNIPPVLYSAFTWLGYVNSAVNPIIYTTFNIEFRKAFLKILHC
Sequence of Beta-2 adrenergic receptor (Homo sapiens) (P07550 whole entry, looked up): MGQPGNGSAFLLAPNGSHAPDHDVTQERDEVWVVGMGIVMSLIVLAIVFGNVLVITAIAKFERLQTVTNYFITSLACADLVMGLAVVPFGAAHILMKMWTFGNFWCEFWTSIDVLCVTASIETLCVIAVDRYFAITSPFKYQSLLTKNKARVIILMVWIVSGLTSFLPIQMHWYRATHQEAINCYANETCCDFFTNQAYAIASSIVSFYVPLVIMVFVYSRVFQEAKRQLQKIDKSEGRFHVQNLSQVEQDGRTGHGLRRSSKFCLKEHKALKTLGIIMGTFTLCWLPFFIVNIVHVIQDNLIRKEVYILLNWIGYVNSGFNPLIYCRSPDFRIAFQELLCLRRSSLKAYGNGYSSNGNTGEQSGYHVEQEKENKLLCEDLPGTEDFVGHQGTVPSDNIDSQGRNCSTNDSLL

Consider `O=C1c2ccccc2C(=O)c2ccccc21`, for which the activity change, negative = cytotoxicity in test [1] was 8.6% [at 19 µM]; in test [6], 2.91% [at 13.5 µM]; in [7] it was 1.32% [at 13.5 µM]; in test [8] it was 5.09% [at 13.5 µM]. In addition, the activity change in test [2] was -0.0358% [at 11.8 µM, stronger effect = higher value]. The activation is 8.4% [at 15.8 µM] in test [3]; 1.15% [at 13.5 µM] in test [4]; -4.38% [at 13.6 µM] in test [5]; -1.94% [at 13.5 µM] in test [9]; -4.26% [at 15.9 µM] in test [10]; -2.22% [at 19 µM] in test [12]. In addition, the activation is -36.8% [at 19 µM] in test [14] and -2.1% [at 19 µM] in [15]. The activity, negative = inhibition in test [11] is 2.2% [at 12.6 µM]. Further, the activity change, negative = inhibition in test [13] was -5.21% [at 18.9 µM]; in test [16] it was -1.46% [at 18.9 µM].
As to `[C-]1=CC=CC1.[Cl][Zr+2][Cl].c1cc[cH-]c1`, the Potency result in test [1], in [2], in test [3], in test [17], in test [6] and in test [7] was “inactive” each time. Besides, the Potency result in test [8], in test [10], in test [18], in test [12], in test [13] and in test [19] was “inactive” each time. In addition, the Potency entry in test [15] and in test [16] was “inactive” each time.
On to `ClC1=C(Cl)[C@]2(Cl)[C@@H]3[C@@H]4C[C@@H]([C@H]5O[C@@H]45)[C@@H]3[C@@]1(Cl)C2(Cl)Cl`, for which the Potency in [1] was 48.6 µM (active); in test [2], 7.76 µM (active); in [3] it was 23.7 µM (active); in test [14] it was 10.9 µM (active); in test [16], 68.6 µM (active). Further, in test [8], the Potency entry is “inactive”.
Consider `CCC1(CCC(C)C)C(=O)NC(=O)NC1=O`, for which the Potency result in test [1], in test [2], in [3], in test [17], in test [6] and in test [7] was “inactive” in each case. For the same compound, the Potency result in test [8], in test [12], in test [13], in test [19], in test [15] and in test [16] was “inactive” in each case.
For `N#CC(O)c1ccccc1` (centres undefined), the Potency entry in test [1], in [2], in test [3], in [17], in test [6] and in [7] was “inactive” each time. In addition, the Potency result in [20], in test [10], in test [11], in test [12], in test [13] and in test [19] was “inactive” throughout. In [16], the Potency entry was “inactive”.
Turning to `CCCCCOC(=O)c1ccccc1C(=O)OCCCCC`, the Potency result in test [1], in [2], in test [3], in test [4], in test [5] and in test [6] was “inactive” each time. Moreover, the Potency result in test [7], in [8], in [20], in test [10], in test [11] and in [18] was “inactive” each time. Further, the Potency result in [12], in [19], in [15] and in test [16] was “inactive” each time.
As to `CCOCCOC(C)=O`, the Potency entry in test [1], in test [2], in [3], in test [5], in [9] and in [10] was “inactive” in each case. Moreover, the Potency result in test [18], in test [12] and in test [15] was “inactive” each time. In test [13], the Potency is 12.8 µM (active).
Take `CN1CCC(O)(c2ccc(F)cc2)C(C(=O)c2ccc(F)cc2)C1` (centres undefined): the Potency entry in test [1], in test [2], in test [17], in test [4], in [5] and in test [6] was “inactive” each time. In addition, the Potency entry in test [7], in test [8], in [9], in test [20], in [10] and in [18] was “inactive” in each case. Moreover, the Potency result in [12], in [13], in test [19], in [14] and in test [15] was “inactive” each time.
As for `c1ccc2cc3c(cc2c1)-c1cccc2cccc-3c12`, the Potency entry in test [1], in [2], in test [3], in test [17], in [6] and in test [7] was “inactive” in each case. The Potency result in test [8], in test [10], in test [11], in test [18], in test [19] and in test [14] was “inactive” throughout. Moreover, the Potency result in test [15] and in test [16] was “inactive” each time.
As to `II`, the Potency entry in test [1], in [2], in [17], in test [4], in [5] and in test [6] was “inactive” in each case. The Potency entry in test [7], in test [8], in test [9], in test [20], in test [11] and in [18] was “inactive” in each case. For the same compound, the Potency result in [12], in test [13], in test [19] and in test [14] was “inactive” throughout.
